Screens from PubChem BioAssay.
Bcl-xL primary = inhibitors of human Bcl-xL, primary screen, biochemical, fluorescence polarization, HTS | Bcl-2-like protein 1 (Homo sapiens), Q07817 | actives 0.7% (n = 320,000) | GST-Bcl-xL / FITC-Bim BH3 peptide fluorescence polarization | inhibition, % at 10.9 µM | AID 2129, 2009;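 active means inhibition above the mean of all tested compounds plus 3 SD, cutoff set per campaign, cut at about 30% in these data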;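 further: 0% = DMSO wells and 100% = unlabeled Bim-BH3 peptide competitor; inhibitors lower millipolarization by displacing the labeled peptide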
Target sequence (Q07817 whole entry, looked up): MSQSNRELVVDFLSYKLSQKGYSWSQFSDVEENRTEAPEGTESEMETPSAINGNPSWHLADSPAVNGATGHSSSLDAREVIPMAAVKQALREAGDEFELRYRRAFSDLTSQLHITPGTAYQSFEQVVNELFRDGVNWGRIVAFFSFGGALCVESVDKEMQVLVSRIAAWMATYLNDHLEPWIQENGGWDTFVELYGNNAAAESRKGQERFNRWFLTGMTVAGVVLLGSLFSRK
Mcl1-Bid inh = Mcl-1/Bid binding inhibitors, primary screen, biochemical, TR-FRET, 1536-well. actives 0.97% (n = 220,000). TR-FRET Mcl-1/Bid-Dy647 peptide binding. inhibition, % at 21.7 µM. Induced myeloid leukemia cell differentiation protein Mcl-1 (Homo sapiens), Q07820;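 active means compounds that cut the binding signal by more than half at the single screening dose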;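 further: His-tagged Mcl-1 with europium anti-His antibody binding Bid BH3 peptide; 0% = Mcl-1 plus peptide wells and 100% = peptide-only wells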
Target sequence (Q07820 whole entry, looked up): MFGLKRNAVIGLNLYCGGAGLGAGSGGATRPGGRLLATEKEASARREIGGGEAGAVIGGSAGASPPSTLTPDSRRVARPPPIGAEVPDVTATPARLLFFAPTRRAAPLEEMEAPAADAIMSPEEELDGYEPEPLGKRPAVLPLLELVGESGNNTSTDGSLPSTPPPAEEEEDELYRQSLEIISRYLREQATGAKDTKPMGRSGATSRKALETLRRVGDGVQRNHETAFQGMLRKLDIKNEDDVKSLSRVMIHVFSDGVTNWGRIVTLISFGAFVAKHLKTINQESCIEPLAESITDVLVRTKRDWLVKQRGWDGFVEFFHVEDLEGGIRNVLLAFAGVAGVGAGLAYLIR
MCL1 BIM primary = inhibitors of MCL1 binding to BIM-BH3, primary screen, biochemical, fluorescence polarization | GST-MCL1 / FITC-Bim-BH3 fluorescence polarization | inhibition, % at 10.9 µM | actives 0.68% (n = 320,000);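 active means inhibition above the mean inhibition of all tested compounds plus 3 SD, set per campaign, cut at about 40% in these data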;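 further: 0% = DMSO wells and 100% = unlabeled Bim-BH3 peptide control; higher means more loss of mP so more displacement of Bim peptide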
Mcl1-Noxa inh = Mcl-1/Noxa binding inhibitors, primary screen, biochemical, TR-FRET, 1536-well. Induced myeloid leukemia cell differentiation protein Mcl-1 (Homo sapiens), Q07820. TR-FRET Mcl-1/Noxa peptide binding, 2 h. inhibition, % at 21.7 µM. actives 1.5% (n = 220,000). AID 1022, 2008;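 active means compounds that cut the protein-peptide binding signal by more than 50% relative to plate controls in a single-dose test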;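 further: His-tagged Mcl-1 with rhodamine Noxa BH3 peptide and terbium anti-His antibody; 0% = Mcl-1 plus Noxa peptide wells and 100% = peptide-only wells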
Mcl-1 Bim block = inhibitors of Bim peptide binding to Mcl-1, primary screen, biochemical, bead-based flow cytometry, multiplex | Induced myeloid leukemia cell differentiation protein Mcl-1 (Homo sapiens), Q07820 | Bim peptide-Mcl-1 binding | inhibition, % at 10 µM | actives 0.1% (n = 190,000) | AID 1009, 2008; in the data active means inhibition above about 40%;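 further: 0% = no compound tracer wells and 100% = peptide blocker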
GLD-1 RNA inh = GLD-1/TGE RNA complex disruptors, primary screen, biochemical, fluorescence polarization. Female germline-specific tumor suppressor gld-1 (Caenorhabditis elegans), Q17339. purified GLD-1 + fluorescein TGE RNA. inhibition, % at 5.96 µM. actives 0.44% (n = 320,000). AID 2280, 2010;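 active means percent inhibition above a per-plate cutoff, the plate mean of test compounds plus 3 SD, cut at about 30% in these data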;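 further: 0% = DMSO wells with GLD-1 and probe and 100% = wells lacking GLD-1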
Starred values were filed as active, the others as inactive; · = no result shown. A selection: hits, their analogues and other compounds. The true share with any hit is near 2.3%.

SMILES	Bcl-xL primary	Mcl1-Bid inh	MCL1 BIM primary	Mcl1-Noxa inh	Mcl-1 Bim block	GLD-1 RNA inh
O=S(=O)(Nc1ccc(N=Nc2ccc(O)c3ccccc23)cc1)c1ccccc1	2	-29	3	59*	1	4
O=C(O)c1ccc(NS(=O)(=O)c2ccc3c(c2)C(=O)c2ccccc2C3=O)cc1	37*	-16	34	16	16	22
Cc1nc2sccn2c1-c1nc(-c2cc3ccccc3o2)cs1	3	50	0	54*	6	1
CCOC(=O)N1CCN(C(=O)CSc2ccc3nnc(CCNC(=O)c4ccc(OC)cc4)n3n2)CC1	6	89*	4	2	-2	7
CN(C)c1ccc(NS(=O)(=O)c2ccc(-c3csnn3)cc2)cc1	6	-12	10	16	·	5
COc1ccc(N=Nc2ccc(O)c3ncccc23)cc1	4	73*	11	-2	·	1
Cc1ccc(/C=C/C(=O)Nc2cc(=O)n(C)c(=O)n2C)o1	33*	-62	37	24	-1	27
Cc1ccc(NC(=S)N2CCn3cccc3C2c2cccnc2)cc1 (stereo not drawn)	5	-39	13	3	-4	5
CCN(c1ccc(NC(=O)COC(=O)c2ccc(C)s2)cc1)C(C)C	-3	-8	-6	63*	-1	4
O=C(NC1CC(=O)N(c2ccc3c(c2)OCCO3)C1)N1CCCCC1 (stereo not drawn)	5	·	6	·	·	1
COC(=O)c1ccc(N2CC3CNC(=O)C2(C(=O)OC)N3C)cc1 (stereo not drawn)	·	·	·	·	·	6
CN(C)c1ccc(N2CC(C)(C)C2=O)cc1	3	-46	8	63*	-3	14
COCCn1cnc2c(c1=O)c1nc3ccccc3nc1n2/N=C/c1ccc(OC)c(OC)c1	8	-8	13	51*	·	-3
Cc1c(C)c2ccc(OC(C)C(=O)NC3CCN(Cc4ccccc4)CC3)cc2oc1=O (stereo not drawn)	5	·	1	·	·	4
CC(=O)c1ccc(S(=O)(=O)N2CCN(CC(=O)Nc3ccccc3C(=O)NC3CC3)CC2)cc1	-2	·	-2	·	·	4
O=C1OC(Nc2ncccn2)c2ccccc21 (stereo not drawn)	-7	17	-6	11	-5	7
COc1ccc(C(=O)C(Sc2nnc(C)c(=O)[nH]2)c2ccc(OC)cc2)cc1 (stereo not drawn)	3	-1	-1	-10	·	-7
CCCS(=O)(=O)NCc1ccc2c(c1)cc(C)n2C	6	-33	3	13	-5	12
Cc1cc2c(c(=O)n1Cc1ccco1)C(c1cccnc1)C(C#N)=C(N)O2 (stereo not drawn)	47*	-89	45*	0	0	23
O=C(Nc1ccc2nc(-c3ccccc3)[nH]c2c1)c1cccs1	2	-25	-5	18	7	3
COc1cccc(CNC(=O)CCC2CCCN(C(=O)CCn3cncn3)C2)c1 (stereo not drawn)	5	-44	0	6	2	6
CC(C)(C)OC(=O)N[C@@H](COCc1ccccc1)C(=O)N[C@@H](CO)[C@H](O)[C@@H]1C[C@@H]1C(=O)NC1CCCCC1	1	·	-6	·	·	0
CN1CCN(c2ccc(NC(=O)COc3ccccc3Cl)cc2)CC1	-1	63*	-9	9	0	-4
CCN(CC)c1ccc(NC(=O)c2nc3nc(C)cc(C(F)F)n3n2)cc1	-3	-33	-6	58*	-4	-5
CCCCC[C@H](O)/C=C/[C@H]1C=CC(=O)[C@@H]1C/C=C\CCCC(=O)O	·	42	·	69*	-3	·
SMILES	Bcl-xL primary	Mcl1-Bid inh	MCL1 BIM primary	Mcl1-Noxa inh	Mcl-1 Bim block	GLD-1 RNA inh
O=C(CSc1ccc([N+](=O)[O-])cn1)Nc1ccccc1N1CCOCC1	7	·	4	·	·	-2
CCOc1ccccc1C(=O)N(Cc1ccc(C)o1)C1CCS(=O)(=O)C1 (stereo not drawn)	-1	·	2	·	·	-1
CCC(CO)Nc1ccc(-c2n[nH]c(=O)c3ccccc23)cc1[N+](=O)[O-] (stereo not drawn)	29	·	28	·	·	14
O=C(Cc1csc(N2CCOCC2)n1)N/N=C/c1ccc(O)c(O)c1O	·	-40	·	85*	2	·
Cc1ccc(/C=C(\CCC(=O)O)c2nc3ccccc3s2)cc1[N+](=O)[O-]	3	4	1	27	-4	0
CCc1nnc(NS(=O)(=O)c2ccc(NC(=S)NC(=O)/C=C/c3ccc(C(C)C)cc3)cc2)s1	6	100*	12	·	-4	2
CN1C(=O)NC(c2ccc(Cl)cc2)C2=C1CC(C)(C)CC2=O (stereo not drawn)	4	·	8	·	·	0
CCC(=O)Nc1ccc2c(c1)nc1n2CCN(C2CCCCC2)C1	16	-60	22	26	1	7
CCOc1ccc(NC(=O)N(CCN2CCOCC2)Cc2ccc3c(c2)CCCN3CC)cc1	11	-86	12	78*	-2	-1
COCCSc1nnc(NC(=O)COc2ccc3c(c2)OCO3)s1	-4	·	-6	·	·	-2
COc1ccc(C(CC(=O)N2CCOCC2)c2c(OC)cc(OC)c3c(-c4ccccc4)cc(=O)oc23)cc1 (stereo not drawn)	6	-18	21	54*	·	-1
NC(=O)c1ccsc1NC(=O)CSc1ccccc1F	8	-12	12	-1	-1	2
Cc1csc(NC(=O)c2cc(C)nc3ccccc23)n1	-13	-2	-4	24	0	4
CCCCC1=CC2=C(c3ccco3)C(=O)C(C)(OC(=O)c3ccc(OC)cc3)C(=O)C2=CN1CCOC (stereo not drawn)	18	-133	23	3	·	16
O=C(CN1C(=O)S/C(=C\C=C\c2ccccc2)C1=O)Nc1ccc(O)cc1	8	8	10	55*	-6	2
Cc1cc(C)n(CCC(=O)N2CCCC(Nc3ccc(F)cc3)C2)n1 (stereo not drawn)	7	·	7	·	·	0
O=C(O)c1ccc(N2C(=O)CCCC2=O)cc1	-1	-28	1	59*	·	-1
O=c1nc(/C=C/c2cccn2-c2ccc([N+](=O)[O-])cc2)cc(C(F)(F)F)[nH]1	-44	-63	-47	57*	0	-23
COC(=O)c1cc2sc(Cl)cc2n1CC(=O)Nc1ccc(OC)c(OC)c1OC	2	1	-3	5	2	7
O=C(O)c1cc2c(cn1)[nH]c1ccccc12	4	·	-1	·	·	-4
